# High-throughput results as filed in PubChem BioAssay.
# HT1080 IDH1KD tx: HT-1080 IDH1 knockdown cell toxicity (counter line) | AID 686971 | HT-1080 IDH1 knockdown viability, ATP luminescence, 48 h | 360,000 compounds, 2% hits | Potency, µM (series often up to 46.1 µM), inactives show at the top dose activity, negative = toxicity, most hits filed as cytotoxic;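 further: potency means the concentration at half of the fitted maximal effect; 0% = DMSO wells and -100% = cell-free medium wells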
#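 Viability of IDH1-knockdown HT-1080 fibrosarcoma cells was assessed by CellTiter-Glo after 48 h at 37 °C with titrated compound; concentration-effect curves were classified by fit quality and response size.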
# HT1080-NT tox: kills 2HG-producing HT-1080-NT fibrosarcoma cells. AID 686970. Potency, µM (doses to about 46.1 µM), for inactives: top-dose activity, negative = less viability, hits mostly cytotoxic. HT-1080-NT fibrosarcoma viability, CellTiter-Glo ATP luminescence, 48 h. 360,000 compounds, 1.6% hits;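 further: NT is the 2HG producing partner of a matched IDH1 knockdown line; potency means the concentration at half of the fitted maximal effect; 0% = DMSO-treated cells and -100% = media-only wells without cells; nearly all actives have a fitted effect of over 55% in size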
#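 Fibrosarcoma NT cells, 750 per well in 5% FBS RPMI, were exposed to compound for 48 hours. Viability: CellTiter-Glo luminescence.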
# IL-1B inflam inh: inflammasome signaling inhibition, IL-1 beta readout; THP-1 LPS/ATP IL-1B secretion, AlphaLISA, 16 h; active compounds read low; activity change, % at 57.5 µM; 360,000 compounds, 4.7% hits; AID 743279; in the data active means activity change below about -50%; inconclusive means mostly about -30% to -49%; further: on the % scale 0 is the no-effect control and ±100 the full control effect
#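 Secreted IL-1B measured by AlphaLISA bead assay after 16 h compound exposure of THP-1 cells; compounds (final up to 57.5 uM) added 1 h before LPS (250 ng/mL) and ATP (1.25 mM) stimulation; lower signal means less secretion.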
# TGFb inhibitor: blocks TGF-b signaling; HepG2 CAGA-GFP TGF-b/SMAD3 reporter, GFP fluorescence, 18 h; TGF-beta stimulated, 500 pg/mL final; Potency, µM (top dose mostly 46.1 µM), without a hit: top-dose activity, negative = inhibition, most hits filed as inhibitors; 410,000 compounds, 1.2% hits; AID 588855; further: potency means the concentration at half of the fitted maximal effect; on the % scale 0 is the no-effect control and ±100 the full control effect; nearly all actives have a fitted effect of over 65% in size
#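 Inhibition was scored as loss of TGF-beta-induced (500 pg/mL final, 18 hours, 37 degrees C) GFP in HEPG2 cells carrying a CAGA-GFP reporter, in DMEM with 1% FBS. Well GFP was summed per cell; Activity was normalised to unstimulated and stimulated DMSO wells, then concentration-response fitting.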
# HepG2 viability: HepG2 cytotoxicity, counter-screen for TGF-b inhibitors; HepG2 CAGA-GFP viability, ATP luminescence, 18 h; Potency, µM (highest dose often 46.1 µM), inactives show at the highest dose activity change, negative = cytotoxicity, actives largely listed as cytotoxic; 410,000 compounds, 0.76% hits; AID 588856; further: potency means the concentration at half of the fitted maximal effect
#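 HepG2 CAGA-GFP cells (1000/well, DMEM with 1% FBS) received compound, then TGF-beta at 500 pg/mL final, and were incubated 18 hours at 37 degrees C. Viability was read by CellTiter-Glo luminescence. Media-only wells were set as complete cell-killing and DMSO as no toxicity.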
# Giardia killer: Giardia lamblia killing | Giardia lamblia trophozoite viability | activity change, % at 7.66 µM, hits read low | 340,000 compounds, 0.15% hits | AID 540267; in the data active means activity change below about -80%; inconclusive means between about -30% and that limit;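 further: parasites exposed to compound for two days anaerobically before the ATP read; on the % scale 0 is the no-effect control and ±100 the full control effect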
#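 Luminescence from cellular ATP indicates surviving trophozoites (100 cells/well) following 48 hrs anaerobic compound treatment at 37 deg C; signal develops 15-30 min at room temperature.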
# * = called active by the depositor; u = inconclusive; x = no result given. Hits are enriched below; roughly 6.5% of the tested compounds scored in any of these assays. Unless noted, the call rests on the fitted dose curve; in most records, active means well fitted curve in the direction sought with a large enough effect; inconclusive means small, poorly fitted or top-dose-only effect, or another doubt; inactive means no such curve, though single readings can be large; an effect the other way counts as inactive or inconclusive.
SMILES,HT1080 IDH1KD tx,HT1080-NT tox,IL-1B inflam inh,TGFb inhibitor,HepG2 viability,Giardia killer
CCCCCCc1cc2cc(S(=O)(=O)c3ccc(C)cc3)c(=O)oc2cc1O,-18%,0%,50,u,-42%,32
O=C(c1ccc(S(=O)(=O)c2cccc(Cl)c2)c([N+](=O)[O-])c1)N1CCN(Cc2ccccc2)CC1,u,8.2µM*,-99*,u,3%,-13
Cc1ccc(-c2nc(CSc3nc4ccccc4c(=O)n3CCO)cs2)cc1,-22%,-26%,-10,-7%,9%,-10
CCn1c(C(=O)NCc2ccccc2C)cc2oc3ccccc3c21,x,x,x,x,-29%,x
Cn1cccc1Cc1nnc(SCC(=O)Nc2nc3ccccc3s2)n1CCc1ccccc1,u,-8%,34,u,-42%,5
CCOC(=O)c1c(C)[nH]c(C(=O)C(C)Cl)c1C (stereo not drawn),-17%,0%,-101*,3%,-19%,-10
Cc1ccc(-c2nnc(Nc3ccc(O)cc3)c3ccccc23)cc1S(=O)(=O)NCC1CCCO1 (stereo not drawn),x,x,x,6.3µM*,5%,x
Cc1cc(C)nc(Nc2nc(C(N)Cc3ccccc3)cs2)n1 (stereo not drawn),7.3µM*,5.8µM*,7,u,-16%,x
Cc1ccc(-n2c(=O)c3c(cnn3C)n(CC(=O)Nc3ccccc3C)c2=O)cc1,x,x,x,-29%,-6%,x
CC1CN(C(=O)N2CCC(C(=O)NCc3ccccc3F)CC2)c2cc(Cl)ccc2O1 (stereo not drawn),x,x,x,-15%,-29%,x
CCN1CCN(c2ccc(S(=O)(=O)N3CCCCC3)cc2NC(=O)Cc2c(F)cccc2Cl)CC1,6%,1%,-63*,10%,-17%,-6
Cc1ccc(-c2n[nH]c(=S)n2/N=C/C=C/c2ccccc2[N+](=O)[O-])cc1,-1%,-2%,-6,2%,1%,8
CC(=O)NCc1nnc2c3ccccc3c(-c3ccccc3)nn12,-13%,-8%,9,-4%,2%,0
CN(C)CC1CCC/C(=C\c2ccc(OC(=O)c3ccc(Cl)cc3)cc2)C1=O (stereo not drawn),2.9µM*,u,-100*,u,29%,10
CCN(CC(=O)NCc1ccc(Cl)cc1)S(=O)(=O)c1ccc(F)cc1,-1%,-16%,-14,-1%,-1%,10
CN1CCN(c2nnc(-c3ccc(Cl)cc3)c3ccccc23)CC1,-7%,-21%,-16,-7%,-27%,11
COc1ccc(-c2nc(NC(=O)c3[nH]c(C)c(C(C)=O)c3C)sc2C)cc1,u,u,-82*,-20%,-5%,8
CCCCOc1ccc(C(=O)Nc2ccc(-c3nc4ccccc4s3)cc2C)cc1,x,x,x,-22%,-33%,x
COc1ccc(Cl)cc1C(=O)NNC(=O)c1nn(C)c(=O)c2ccccc12,u,-17%,20,u,-13%,-9
CC(C)CC(N)c1csc(Nc2ccccn2)n1 (stereo not drawn),u,u,-50*,u,-12%,x
Cc1[nH]nc2ncc(C(=O)c3ccccc3O)cc12,u,1%,-51*,-30%,0%,3
CCOc1ccccc1Nc1ncnc2c1cnn2-c1ccccc1,-21%,-2%,-8,-1%,-20%,5
Cc1cc(C(=O)NNc2ccc(F)cc2)no1,5.2µM*,u,5,-9%,-3%,8
COc1ccccc1CCN=C(N)NS(=O)(=O)c1ccccc1,-1%,-1%,0,-3%,-53%,-13
